The panel holds about 79,000 compounds, 15% with a hit somewhere; the sample as a whole holds those more often. The source made the active and inactive calls. Rule as the data show it: active = growth inhibition above about 70%; inactive = the rest.
Key:
[1] = NCI Yeast Anticancer Drug Screen. Data for the wt1 strain (AID 149);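 also: 0% = growth of vehicle-treated wt1 cultures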; conditions: S. cerevisiae wt1 strain (SPY 50644) growth inhibition, hits give high values
Summary of the method: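 Readout: yeast growth inhibition, normalised to vehicle controls, in the wt1 strain exposed to test compounds.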

[2] = NCI Yeast Anticancer Drug Screen. Data for the rad50EPP+ strain (AID 151);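 also: 0% = growth of vehicle-treated control cultures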; conditions: S. cerevisiae rad50 mutant strain, hits give high values
Summary of the method: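 One strain with a rad50 alteration (rad50EPP+) was compound-treated, its growth then compared to that of vehicle controls.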

[3] = NCI Yeast Anticancer Drug Screen. Data for the mgt1 strain (AID 153); conditions: S. cerevisiae mgt1 mutant growth inhibition, hits give high values
Summary of the method: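 After exposure of the mgt1 yeast mutant to compound, growth was measured and reported as inhibition compared with vehicle controls.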

[4] = NCI Yeast Anticancer Drug Screen. Data for the rad50 strain (AID 155);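 also: 0% = growth of vehicle-only cultures of the same strain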; conditions: S. cerevisiae rad50 strain growth inhibition, hits give high values
Summary of the method: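 Compounds were tested on a yeast strain with an engineered DNA damage repair alteration; the reported value is growth inhibition normalised to vehicle treatment.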

[5] = NCI Yeast Anticancer Drug Screen. Data for the mec2-1 strain (AID 157); conditions: S. cerevisiae mec2-1 strain, hits give high values
Summary of the method: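 Test agents were screened against the mec2-1 yeast strain, with defined DNA repair or cell cycle alteration. Growth was scored as inhibition against vehicle-only controls.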

[6] = NCI Yeast Anticancer Drug Screen. Data for the rad14 strain (AID 159);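 also: 0% = growth of vehicle-treated control cultures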; conditions: S. cerevisiae rad14 strain growth inhibition, hits give high values
Summary of the method: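 Compound-treated yeast with a defined DNA-repair lesion; growth inhibition normalised to vehicle-treated cultures.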

[7] = NCI Yeast Anticancer Drug Screen. Data for the sgs1 mgt1 strain (AID 161);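 also: 0% = growth of cultures given vehicle only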; conditions: S. cerevisiae sgs1 mgt1 strain, hits give high values
Summary of the method: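 Mutant yeast exposed to compound; growth scored against vehicle-only wells.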

[8] = NCI Yeast Anticancer Drug Screen. Data for the CLN2oe strain (AID 163);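 also: 0% = growth of vehicle-only control cultures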; conditions: S. cerevisiae CLN2oe strain, hits give high values
Summary of the method: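 Here, growth inhibition in a cell-cycle-altered yeast strain after compound exposure was quantified against vehicle control growth.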

[9] = NCI Yeast Anticancer Drug Screen. Data for the cln2 rad14 strain (AID 165);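 also: 0% = growth equal to vehicle treated cultures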; conditions: S. cerevisiae cln2 rad14 strain, hits give high values
Summary of the method: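 Growth of compound-exposed yeast (cln2 rad14 genotype) measured and expressed as inhibition relative to vehicle.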

[10] = NCI Yeast Anticancer Drug Screen. Data for the bub3 strain (AID 167); conditions: S. cerevisiae bub3 mutant strain, hits give high values
Summary of the method: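 Growth of a checkpoint-deficient yeast mutant is measured after compound exposure. Values represent inhibition relative to vehicle.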

[11] = NCI Yeast Anticancer Drug Screen. Data for the wt2 strain (AID 169);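 also: 0% = growth of vehicle-treated yeast cultures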; conditions: S. cerevisiae wt2 strain growth inhibition, hits give high values
Summary of the method: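 Genetically defined yeast strains from a DNA-repair/cell-cycle panel were used. Compound-exposed yeast growth was measured, and the inhibition was calculated relative to vehicle treatment.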

[12] = NCI Yeast Anticancer Drug Screen. Data for the mlh1 strain (AID 171);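 also: 0% = growth of vehicle-treated control cultures of the same strain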; conditions: S. cerevisiae mlh1 strain growth inhibition, hits give high values
Summary of the method: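 Here the genetically defined yeast mutant is grown with each compound, and the extent to which its growth falls below that of vehicle-exposed cells is reported.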

[13] = NCI Yeast Anticancer Drug Screen. Data for the sgs1 strain (AID 173);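 also: 0% = growth of vehicle-only control cultures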; conditions: S. cerevisiae sgs1 mutant, hits give high values
Summary of the method: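 Relative growth inhibition, referenced to vehicle, was determined in a yeast strain with a defined alteration affecting DNA damage repair or cell cycle control after compound exposure.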

[14] = NCI Yeast Anticancer Drug Screen. Data for the mlh1 rad18 strain (AID 175); conditions: S. cerevisiae mlh1 rad18 strain growth inhibition, hits give high values
Summary of the method: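 In this whole-cell yeast screen, a strain with altered DNA damage repair is challenged with compound, and its growth is measured against matched vehicle-treated controls.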

[15] = NCI Yeast Anticancer Drug Screen. Data for the rad18 strain (AID 177); conditions: S. cerevisiae rad18 mutant growth inhibition, hits give high values
Summary of the method: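 Screen uses a yeast strain with a defined lesion in DNA damage repair; compound effect is read as loss of growth compared to untreated vehicle cultures.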

[16] = NCI Yeast Anticancer Drug Screen. Data for the rad52 strain (AID 147);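 also: 0% = growth of vehicle-treated control cultures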; conditions: S. cerevisiae rad52 mutant growth inhibition, hits give high values
Summary of the method: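 Measured: yeast growth inhibition. System: strain with a defined DNA damage repair alteration. Reference: vehicle-treated control cultures.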

[17] = at 5.0 µM (retest, dose inferred, filed as 0.5)
[18] = at 50.0 µM (retest, dose inferred, filed as 5.0)

Measured: growth inhibition

Cc1ccc(NC(c2ccccc2)c2ccc3cccnc3c2O)cc1 (stereo unspecified)
inactive: [1]; at 1.2 µM 1% | [1]; at 3.7 µM 4% | [1]; at 11.0 µM 4% | [1]; at 33.0 µM 1% | [1]; at 100.0 µM 1% | [2]; at 1.2 µM -3% | [2]; at 3.7 µM -1% | [2]; at 11.0 µM -4% | [2]; at 33.0 µM -3% | [2]; at 100.0 µM -2% | [3]; at 1.2 µM 0% | [3]; at 3.7 µM 2% | [3]; at 11.0 µM 1% | [3]; at 33.0 µM 2% | [3]; at 100.0 µM 0% | [4]; at 1.2 µM 1% | [4]; at 3.7 µM -2% | [4]; [17] 18% | [4]; at 11.0 µM 6% | [4]; at 33.0 µM -2% | [4]; [18] 29% | [4]; at 50.0 µM 67.1% | [4]; at 100.0 µM -3% | [5]; at 1.2 µM 1% | [5]; at 3.7 µM 2% | [5]; [17] 5% | [5]; at 11.0 µM 1% | [5]; at 33.0 µM 2% | [5]; [18] 6% | [5]; at 50.0 µM 50.6% | [5]; at 100.0 µM 12% | [6]; at 1.2 µM 0% | [6]; at 3.7 µM -1% | [6]; at 11.0 µM 1% | [6]; at 33.0 µM -26% | [6]; at 100.0 µM 2% | [7]; [17] 9% | [7]; [18] 10% | [8]; at 1.2 µM 0% | [8]; at 3.7 µM -1% | [8]; at 11.0 µM 0% | [8]; at 33.0 µM 2% | [8]; at 100.0 µM 5% | [9]; [17] 48% | [9]; [18] 45% | [9]; at 50.0 µM 59.9% | [10]; at 1.2 µM -8% | [10]; at 3.7 µM -1% | [10]; [17] -18% | [10]; at 11.0 µM -31% | [10]; at 33.0 µM 8% | [10]; [18] -3% | [10]; at 50.0 µM 56.5% | [10]; at 100.0 µM 3% | [11]; at 1.2 µM 0% | [11]; at 3.7 µM 1% | [11]; at 11.0 µM -1% | [11]; at 33.0 µM -1% | [11]; at 100.0 µM -2% | [12]; at 1.2 µM 2% | [12]; at 3.7 µM 2% | [12]; at 11.0 µM 3% | [12]; at 33.0 µM -22% | [12]; at 100.0 µM 9% | [13]; at 1.2 µM 2% | [13]; at 3.7 µM 3% | [13]; at 11.0 µM 3% | [13]; at 33.0 µM 0% | [13]; at 100.0 µM -3% | [14]; [17] 5% | [14]; [18] 10% | [14]; at 50.0 µM 33% | [15]; at 1.2 µM -15% | [15]; at 3.7 µM 3% | [15]; at 11.0 µM -10% | [15]; at 33.0 µM -2% | [15]; at 100.0 µM -12%
active: [7]; at 50.0 µM 79.7%

CCOC1=C/C(=N\Nc2ccc([N+](=O)[O-])cc2)CCC1
inactive: [16]; at 1.2 µM 0% | [16]; at 3.7 µM 8% | [16]; at 11.0 µM 29% | [16]; at 33.0 µM 69% | [16]; at 100.0 µM 26% | [2]; at 1.2 µM 3% | [2]; at 3.7 µM 20% | [2]; at 100.0 µM 58% | [3]; at 1.2 µM 3% | [3]; at 3.7 µM 9% | [3]; at 11.0 µM 18% | [3]; at 33.0 µM 22% | [3]; at 100.0 µM 10% | [4]; at 1.2 µM 3% | [4]; at 3.7 µM 10% | [4]; [17] 17% | [4]; at 11.0 µM 22% | [4]; at 33.0 µM 30% | [4]; [18] 51% | [4]; at 50.0 µM 23.4% | [4]; at 100.0 µM 10% | [5]; at 1.2 µM 0% | [5]; at 3.7 µM 5% | [5]; [17] 1% | [5]; at 11.0 µM 19% | [5]; at 33.0 µM 31% | [5]; [18] 67% | [5]; at 50.0 µM 37.9% | [5]; at 100.0 µM 11% | [6]; at 1.2 µM 2% | [6]; at 3.7 µM 9% | [6]; at 11.0 µM 27% | [6]; at 100.0 µM 33% | [7]; [17] 10% | [7]; [18] 21% | [7]; at 50.0 µM 48.6% | [9]; [17] 5% | [9]; [18] 10% | [9]; at 50.0 µM 29.5% | [10]; at 1.2 µM -3% | [10]; at 3.7 µM 4% | [10]; [17] -1% | [10]; at 11.0 µM 11% | [10]; at 33.0 µM 15% | [10]; [18] 33% | [10]; at 100.0 µM 18% | [11]; at 1.2 µM -1% | [11]; at 3.7 µM 3% | [11]; at 11.0 µM 7% | [11]; at 33.0 µM 24% | [11]; at 100.0 µM 11% | [13]; at 1.2 µM 1% | [13]; at 3.7 µM 3% | [13]; at 11.0 µM 18% | [13]; at 33.0 µM 50% | [13]; at 100.0 µM 20% | [14]; [17] 21% | [14]; at 50.0 µM 41.7% | [15]; at 1.2 µM 4% | [15]; at 3.7 µM 8% | [15]; at 11.0 µM 30% | [15]; at 33.0 µM 62% | [15]; at 100.0 µM 55%
active: [2]; at 11.0 µM 70% | [2]; at 33.0 µM 87% | [6]; at 33.0 µM 73% | [10]; at 50.0 µM 95% | [14]; [18] 87%

Reference: PubChem BioAssay (NCI)
